From PubChem BioAssay
D2 PAM-1: HTS Assay for Positive Allosteric Modulators of the Human D2 Dopamine Receptor: Primary Screen for Potentiators. potentiation, % at 10 µM. D(2) dopamine receptor (Homo sapiens), P14416. HEK293 T-REx D2, calcium flux, EC20 dopamine potentiation. 340,000 compounds, 0.34% hits;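 active means potentiation over 3 SD above the plate norm, cut at about 30% in these data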; further: 0% is about no effect
Target sequence (P14416 whole entry, looked up): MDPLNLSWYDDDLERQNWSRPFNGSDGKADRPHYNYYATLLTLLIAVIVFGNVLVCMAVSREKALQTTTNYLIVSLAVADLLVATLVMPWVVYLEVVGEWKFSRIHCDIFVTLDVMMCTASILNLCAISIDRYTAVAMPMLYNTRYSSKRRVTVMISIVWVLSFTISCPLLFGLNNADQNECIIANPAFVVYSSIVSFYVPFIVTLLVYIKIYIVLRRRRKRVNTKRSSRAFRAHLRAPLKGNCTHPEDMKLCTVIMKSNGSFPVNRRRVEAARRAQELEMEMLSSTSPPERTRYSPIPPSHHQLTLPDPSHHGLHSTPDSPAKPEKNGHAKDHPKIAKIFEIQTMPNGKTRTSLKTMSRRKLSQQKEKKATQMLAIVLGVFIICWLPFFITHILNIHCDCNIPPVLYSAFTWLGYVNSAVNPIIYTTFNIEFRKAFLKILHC
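Using a no-wash calcium dye in inducible, force-coupled HEK293 Trex cells expressing D2, we tracked fluorescence each second for 180 s after compound, then for 180 s after EC20 dopamine to detect augmented signalling.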
D2 ag-1: Beta-Arrestin HTS for Positive Allosteric Modulators of the Human D2 Dopamine Receptor: Agonists | DiscoveRx PathHunter D2 beta-arrestin, luminescence, 90 min; 100% = 57 uM dopamine signal | 360,000 compounds, 0.084% hits | activation, % (test concentration not listed) | AID 624465, 2012; in the data active means activation above about 40%; inconclusive means between about 15% and that limit
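DiscoveRx PathHunter D2 beta-arrestin cells (2,100/well) attached overnight, then compound-stimulated 90 min at 37 C in HBSS/10 mM HEPES/0.1% Tween-20 buffer; beta-galactosidase complementation read by luminescence after 1 h at ambient temperature. Dopamine 57 uM final (EC100) as control.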
D2 antag: HTS Assay for Allosteric Antagonists of the Human D2 Dopamine Receptor: Primary Screen for Antagonists; D(2) dopamine receptor (Homo sapiens), P14416; HEK293 TREx D2 cells, calcium flux, dopamine EC80; inhibition, % at 10 µM; 340,000 compounds, 2% hits; in the data active means inhibition above about 30%; inactive means below that, where a call was filed; further: 0% is about no effect
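Dopamine at EC80 is the agonist stimulus; test compounds precede it by 180 s. Calcium flux read kinetically in a force-coupled, inducible HEK293 T-REx D2 cell line.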
D2 ag-2: HTS Assay for Allosteric Agonists of the Human D2 Dopamine Receptor: Primary Screen for Agonists. D(2) dopamine receptor (Homo sapiens), P14416. HEK293 T-REx D2 cells, calcium flux agonist mode. activation, % at 2 µM. 340,000 compounds, 0.53% hits;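 active means activation over 3 SD above normal in the single-dose calcium agonist read, cut at about 30% in these data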; further: 0% is about no effect
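Tetracycline-induced HEK293 Trex cells with D2 receptor force-coupled to calcium signaling, plated overnight at 30 C and loaded with no-wash calcium dye. Calcium flux read kinetically for 180 s after compound addition; responses flag agonists.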
D2 PAM-2: Beta-Arrestin HTS for Positive Allosteric Modulators of the Human D2 Dopamine Receptor: Potentiators; D(2) dopamine receptor (Homo sapiens), P14416; DiscoveRx D2 beta-arrestin cells, luminescence, 90 min; 100% = 57 uM dopamine signal; potentiation, % (no concentration beside the values); 360,000 compounds, 0.23% hits; AID 624464, 2012; in the data active means potentiation above about 50%; inconclusive means mostly about 30% to 49%
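PathHunter D2 cells, attached overnight at 37 deg C, received compound in DMSO plus dopamine at EC20 (50 nM final) for 90 min at 37 deg C. Beta-arrestin recruitment was read as luminescence after 1 h with detection reagent at ambient temperature.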
Numbers without * were called inactive; ? = inconclusive; / = no result given. Most compounds without a hit are left out; they make up all but 2.4% or so of the library.

SMILES | D2 PAM-1 | D2 ag-1 | D2 antag | D2 ag-2 | D2 PAM-2
Cc1cc(C)cc(NC(=O)Nc2ccc(-n3ccc(C(F)(F)F)n3)cc2)c1 | -13 | 5 | 11 | 2 | -7
Brc1cccc(OCCN2CCCCC2)c1 | -21 | -3 | 48* | 0 | -19
CC(C)c1ccc(-c2noc(SCC(=O)N3CCCCC3)n2)cc1 | 3 | / | / | 0 | /
Cn1cc(S(=O)(=O)N2CCCCC2)cc1C(=O)Nc1cccc(C#N)c1 | / | / | / | 1 | /
Cc1nc(-c2ccc(F)cc2)c(CC(=O)N(C)CC(=O)Nc2ccc(Br)cc2C)s1 | -25 | -4 | 58* | 1 | -5
O=C(NCc1ccc(Cl)cc1)C1CCCN(c2cnccn2)C1 (configuration not stated) | -4 | -3 | 36* | -1 | -11
Cc1cccc(-c2c3c(=O)n(C)c(=O)n(C)c3c3c(C)nc4ccccc4n23)c1 | -11 | / | / | 0 | /
COc1ccc(N2CCN(C3(c4ccccc4)C(=O)c4ccccc4C3=O)CC2)cc1 | -6 | / | / | 0 | /
CCOc1ccc(S(=O)(=O)N2CCCCC2)cc1NC(=O)Cc1ccsc1 | 5 | 10 | 34* | 2 | 3
CCN(CC)CCn1c(NCc2cc(OC)ccc2OC)nc2ccccc21 | -34 | -6 | 14 | -2 | -41
COc1ccccc1NC(=O)NCCN1CCN(c2cccc(Cl)c2)CC1 | -21 | -3 | 53* | 10 | -22
Oc1ccc(Nc2ccc3ccccc3c2)cc1 | / | 3 | / | / | 66*
O=C(CSc1nnc(-c2ccccc2)o1)c1ccc2c(c1)OCCO2 | 6 | 0 | 3 | 0 | -5
CC(C)(C)CC(=O)NC1CC(=O)N(c2ccc3c(c2)OCCO3)C1 (configuration not stated) | 13 | / | / | / | /
COc1ccc(Cn2c3nc4ccccc4nc3c3c(=O)n(Cc4ccco4)cnc32)cc1 | 6 | / | 40* | 1 | /
COc1cccc(-c2ccc(CN3C(C(C)C)C(=O)N(Cc4cn(CCC5OCCO5)nn4)CCS3(=O)=O)cc2)c1OC (configuration not stated) | / | -2 | / | / | 2
Cc1ccc(NS(=O)(=O)c2ccc(C)c(NC(=O)COc3ccccc3)c2)c(C)c1 | -4 | -8 | 67* | -1 | -1
O=C(O)CC(c1ccc(Br)cc1)N1Cc2ccccc2C1=O (configuration not stated) | 1 | -2 | 42* | 0 | 1
Cc1ccc(OCC(O)CN2CCN(Cc3ccc4c(c3)OCO4)CC2)cc1C (configuration not stated) | -29 | 0 | 22 | 0 | -22
COc1ccc(N2C(=O)CSC23CCCCC3)cc1 | 11 | -1 | 33* | 0 | -2
O=C(CCc1ccc(O)c(O)c1)N/N=C/c1ccc2c(c1)OCO2 | 2 | ? | 42* | 19 | -1
COc1cc(/C=N/Nc2cc(C)nc(NS(=O)(=O)c3ccc(C)cc3)n2)ccc1O | 12 | 2 | 1 | -1 | -1
O=C(COc1cccc2cccnc12)Nc1ccccc1N1CCOCC1 | / | 2 | 30* | 0 | 8
Cc1ccc(CC(=O)Nc2ccc(F)c([N+](=O)[O-])c2)cc1C | -8 | -3 | 42* | 2 | -9
CCc1ccc(C(C)NC(=S)NC2CCCCC2)cc1 (configuration not stated) | 11 | -5 | 48* | 1 | -13
SMILES | D2 PAM-1 | D2 ag-1 | D2 antag | D2 ag-2 | D2 PAM-2
Cc1ccc(SCC(=O)OCC(=O)N(C)CC(=O)Nc2ccc(F)cc2)cc1C | 6 | 0 | 38* | 12 | 10
O=C(Nc1ccccn1)NC1CCCCC1 | 9 | -2 | -11 | 1 | -20
Cc1ccc(C(=O)c2c(C)oc3c2C(=O)C(=O)c2ccccc2-3)cc1 | 1 | ? | -36 | 1 | 74*
Cc1ccc(-c2c3c(nc4sc(C(N)=O)c(N)c24)CCCC3)o1 | -13 | 0 | -7 | 31* | -5
CCCCN1C(=O)CN(C2CCCCCC2)C(=O)C1c1ccc(OCC)c(OC)c1 (configuration not stated) | / | / | / | 0 | /
Cc1ccc(CSc2nc(N)cc(=O)[nH]2)cc1 | -9 | -2 | 30* | 1 | -11
CCCCN1C(=O)/C(=C/C=C2\Oc3ccccc3N2CC)SC1=S | -5 | 2 | -7 | 61* | -8
COC(=O)c1ccc(NC(=O)COc2cccc(-n3cnnn3)c2)cc1 | -1 | -2 | -8 | 0 | -2
c1ccc(-c2nc(NCc3ccco3)c3oc4ccccc4c3n2)cc1 | 33* | 0 | -6 | 0 | -7
CCOC(=O)C1=C(CN2CCN(c3ccc(Cl)cc3)CC2)NC(=O)NC1c1ccc(F)cc1 (configuration not stated) | 4 | / | / | 0 | /
C[C@@H]1CN([C@@H](C)CO)C(=O)CCCn2nncc2CO[C@@H]1CN(C)C(=O)Nc1ccc(C(C)(C)C)cc1 | / | -4 | / | / | 4
O=C(NNc1nc2cc3c(cc2s1)OCO3)c1cccc(F)c1 | -13 | 4 | 40* | 0 | 0
COc1cccc(NC(=O)CSC2=C(C#N)C(c3ccco3)C3=C(CCCC3=O)N2)c1 (configuration not stated) | -3 | 1 | 37* | 1 | -20
CCOC(=O)N1CCN(C(=O)CSc2nnc(COc3ccccc3)o2)CC1 | -8 | 1 | 2 | -2 | 0
O=C(COC(=O)/C=C/c1ccco1)NCc1ccc(Cl)cc1Cl | / | 8 | / | / | 0
CC(=O)Nc1ccc(NC(=O)CSc2ncnn2-c2ccccc2)cc1 | 31* | -2 | 15 | 0 | 5
